Reference: PubChem BioAssay AID2685 (National Center for Advancing Translational Sciences (NCATS), 2010)
The whole screen tested about 320,000 compounds, of which about 2,100 (0.66%) were called active. About 53% were inconclusive and are not listed. The call rests on the fitted dose curve; in most records, active means well fitted inhibition curve with a large enough effect in the signal ratio, with a control signal flat (not every such curve was filed as active); inconclusive means small, poorly fitted or top-dose-only effect, or effect the other way, or a change in a side signal; inactive means flat fitted curve, though single readings scatter; the % refers to the signal ratio. What follows is part of a selection rich in actives, with near analogues and random picks from the rest.

Assay: qHTS Assay for Lipid Storage Modulators in Drosophila S3 Cells;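 on cell number change: cells counted by Cell Tracker Red CMTPX staining in the red channel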; on lipid storage change, negative = inhibition: on the % scale 0 is the no-effect control and ±100 the full control effect
Conditions: BODIPY lipid droplet fluorescence, 18-24 h, cells fed with added oleic acid; cell number change: measured here: cell count max response; series mostly up to 46.1 µM; lipid storage change, negative = inhibition: at the top concentration
Outline: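 Laser-scanning cytometry quantifies lipid droplet accumulation (500–530 nm total intensity; droplet/cell object ratio) in oleic acid-fed (400 uM added) Drosophila S3 cells treated with a concentration series. 20 uM Triacsin C defined 100% inhibition.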
Potency means the concentration at half of the fitted maximal effect.

Row | SMILES | outcome | cell number change | lipid storage change, negative = inhibition | Potency
1 | Cc1ccc(C(=O)NC2CCCCC2)cc1 | – | -6.85% | 19.6% (inactive) | –
2 | CCc1ccc(NC(=O)[C@H](Cc2ccccc2)NC(=O)C2CCN(C(=O)[C@@H](N)CC(C)C)CC2)cc1 | – | 18% | -9.52% (inactive) | –
3 | O=C(/C=C\c1ccc(-c2cccc([N+](=O)[O-])c2)o1)N1CCOCC1 | – | 1.96% | 0.516% (inactive) | –
4 | COc1ccccc1CN1CCCC(C(=O)N2CCCCC2)C1 (stereo not given) | – | -12.4% | -23.1% (inactive) | –
5 | c1ccc(CSc2nnc(-c3ccco3)o2)cc1 | – | 29.7% | 21.4% (inactive) | –
6 | O=C(NC1CCCCC1)c1cc(-c2ccc(F)cc2)on1 | – | 15.8% | – | 23.1 µM (active)
7 | CN(C(=O)CSc1nnc(-c2ccc(C(C)(C)C)cc2)n1C)C1CCS(=O)(=O)C1 (stereo not given) | – | 3.86% | – | 10.3 µM (active)
8 | O=C(CCN1CCCCC1)Nc1ccccc1 | inactive | -23.3% | – | –
9 | Cc1ccc(S(=O)(=O)N(C)/N=C/C=C/c2ccccc2)cc1 | inactive | -10.7% | – | –
10 | Cc1cc(C)cc(NC(=O)Cc2ccc(-n3cccc3)cc2)c1 | inactive | -7.37% | – | –
11 | Cc1ccc(S(=O)(=O)CC2CSc3nc(N)cc(=O)n32)cc1 (stereo not given) | – | 2.18% | -8.79% (inactive) | –
12 | O=C1CN(c2nc(-c3cccs3)nc3sc4c(c23)CCCC4)CCN1 | – | -27.1% | – | 1.64 µM (active)
13 | COc1cc(C(C[N+](=O)[O-])c2c(C)[nH]c3ccccc23)ccc1O (stereo not given) | – | 20.5% | 6.04% (inactive) | –
14 | CC(C)(C)C#CCn1c(/C=[N+](\[O-])C2CCCCC2)nc2ccccc21 | – | -20.4% | 24% (inactive) | –
15 | CCn1cc(C(=O)N(C)Cc2ccc(OC(F)F)cc2)c(=O)c2ccc(C)nc21 | – | 19.2% | – | 18.4 µM (active)
16 | CS(=O)(=O)NCCCNc1ccc(C(F)(F)F)cc1[N+](=O)[O-] | – | 2.05% | -1.44% (inactive) | –
17 | COc1ccc(S(=O)(=O)NC2CCCC2)cc1NC(C)=O | – | 17.4% | -1.83% (inactive) | –
18 | Cc1ccc(CC(CC(=O)NCCc2ccc3c(c2)OCO3)C(=O)O)cc1 (stereo not given) | inactive | – | – | –
19 | Cc1cc(-n2c(C)cc(C(=O)COc3ccc([N+](=O)[O-])cc3)c2C)no1 | – | -1.97% | -9.66% [at 9.22 µM] (inactive) | –
20 | COC(=O)c1c(NC(=O)c2ccco2)sc(C(=O)N2CCCC2)c1C | – | -26.3% | 19.5% (inactive) | –
21 | CC(C)Nc1ccc(C(CC(N)=O)NC(=O)Cc2ccc(Cl)cc2)cc1[N+](=O)[O-] (stereo not given) | – | – | -6.83% (inactive) | –
22 | COc1ccc(NC(=O)COC(=O)C2CC(=O)N(Cc3ccc(C)cc3)C2)cc1 (stereo not given) | – | -4.17% | – | 2.06 µM (active)
23 | COc1ccc(-c2cc(CNC(C)=O)on2)cc1 | – | 0.804% | 10.5% (inactive) | –
24 | CCCOC(=O)c1ccc(NC(=O)C2C3CCC(C3)C2C(=O)O)cc1 (stereo not given) | – | 2.97% | 13.5% (inactive) | –

Row | SMILES | outcome | cell number change | lipid storage change, negative = inhibition | Potency
25 | COc1ccc(S(=O)(=O)NCC2CCCO2)cc1C(=O)O (stereo not given) | – | 10.7% | -1.07% (inactive) | –
26 | CSc1nsc(SCC(=O)Nc2ccc(Cl)c(C(=O)O)c2)n1 | – | 6.94% | – | 1.46 µM (active)
27 | COC(CNC(=O)c1cc(S(=O)(=O)N2CCc3ccccc32)ccc1F)OC | – | – | 11.3% (inactive) | –
28 | Cc1ccn(CC(=O)N2CCCC(N3CCN(Cc4ccc5c(c4)OCO5)CC3)C2)n1 (stereo not given) | – | 8.09% | 7.81% (inactive) | –
29 | CNC(=O)c1[nH]nc2c1CCc1ccccc1-2 | – | 13.3% | -1.15% (inactive) | –
30 | Cc1ccc(NC(=O)CN2C(=O)NC(Cc3ccccc3)C2=O)cc1 (stereo not given) | – | 2.72% | 14.8% (inactive) | –
31 | CC12C(=O)N(NC(=O)c3ccncc3)C(=O)C1C1C=CC2C1 (stereo not given) | – | 6.42% | 9.21% (inactive) | –
32 | Cn1c(=O)c2c(nc(NCc3ccco3)n2CCc2ccccc2)n(C)c1=O | – | -22.9% | – | 11.6 µM (active)
33 | CCOCCOc1cccc(C(=O)NC(C)c2ccc3ccccc3c2)c1 (stereo not given) | – | -6.8% | – | 13 µM (active)
34 | N#Cc1cc(N2CCCCC2)c([N+](=O)[O-])cc1C#N | inactive | -3.02% | – | –
35 | CC(NC(=O)c1cccc(N(C)C)c1)c1ccc(-n2ccnc2)cc1 (stereo not given) | – | – | -3.06% (inactive) | –
36 | CCOc1ccccc1OCCCC(=O)N1CCN(S(=O)(=O)c2ccc(C)cc2)CC1 | – | -13.5% | 11.4% (inactive) | –
37 | Cc1ccc(OCC(=O)NNC(=O)c2cccnc2)cc1C | inactive | 0.125% | – | –
38 | NNC(=O)CC(=O)NC1(Cc2ccc(O)cc2)CCCCC1 | – | 4.44% | 21.8% (inactive) | –
39 | COC(=O)c1ccccc1NC(=O)CCNC(=O)Cn1cnc2ccccc2c1=O | – | -2.73% | -6.58% (inactive) | –
40 | CCN1CCCC1CNCc1ccc(Cl)cc1Cl (stereo not given) | – | -167% | – | 7.31 µM (active)
41 | CCn1c(C)nnc1SCC(=O)NC1CCCCCC1 | – | -4.99% | -7.91% (inactive) | –
42 | O=C(COC(=O)c1ccccn1)Nc1cccc(Cl)c1 | – | -4.94% | -15.1% (inactive) | –
43 | O=C(N/N=C/c1ccccn1)c1cc(-c2ccncc2)nc2ccccc12 | – | 0.674% | 24.3% (inactive) | –
44 | COC(=O)C1CSc2[nH]c(=O)sc2C1c1ccc(OC)c(OC)c1 (stereo not given) | – | -7% | -1.45% (inactive) | –
45 | O=C1/C(=C/c2ccccc2)SC(=S)N1CCCC(=O)N1CCCCC1CCO (stereo not given) | – | 5.19% | – | 18.4 µM (active)
46 | Cc1ccc(C)n1NC(=O)c1ccccc1 | – | 1.97% | -7.54% (inactive) | –
47 | O=C(c1cccnc1Cl)N(Cc1ccccc1)Cc1ccccc1 | – | 4.31% | 7.46% (inactive) | –
